Screening results: PubChem, several laboratories
Anthrax LF inh2 – Bacillus anthracis LF protease inhibitors, primary screen, biochemical, multiplex microsphere, MLPCN library; Lethal factor (Bacillus anthracis), P15917; multiplex microsphere protease cleavage assay; inhibition, % at 10 µM; 0.12% of 360,000 active; also: plate controls were buffer without enzyme for full effect and enzyme alone for no effect
Bead autofluor – flagged as autofluorescent in microsphere protease counterscreen | compound autofluorescence counterscreen, microsphere flow cytometry; active compounds read high | fluorescence intensity (no concentration beside the values) | 3.1% of 360,000 active | AID 624483; in the data active = fluorescence intensity above about 16000; inconclusive = no clear call, values can overlap the other calls
BoNT-F LC inh – BoNT/F light chain protease inhibitors, primary screen, biochemical, flow cytometry, MLPCN library; Multiplex microsphere protease cleavage assay; inhibition, % at 10 µM; 0.22% of 360,000 active; in the data active = inhibition above about 35%, passing the limit was not always enough; inconclusive = no clear call, values can overlap the other calls; also: plate controls were buffer without enzyme for full effect and enzyme alone for no effect
BoNT-A LC inh2 – BoNT/A light chain protease inhibitors, primary screen, biochemical, flow cytometry, MLPCN library. Botulinum neurotoxin type A light chain protease (Clostridium botulinum A str. ATCC 3502). multiplex microsphere protease substrate cleavage. inhibition, % at 10 µM. 0.17% of 360,000 active. AID 588499, 2011; also: plate controls were buffer without enzyme for full effect and enzyme alone for no effect
MazF activator – activators of E. coli MazEF toxin-antitoxin RNase, primary screen, biochemical, fluorescence, uHTS; Endoribonuclease toxin MazF (Escherichia coli (strain K12)), P0AE70; FAM/BHQ RNA-DNA oligo cleavage fluorescence, 5 h; activation, % at 20 µM; 0.32% of 350,000 active; in the data active = activation above about 50%
Target sequence (P0AE70 whole entry, looked up): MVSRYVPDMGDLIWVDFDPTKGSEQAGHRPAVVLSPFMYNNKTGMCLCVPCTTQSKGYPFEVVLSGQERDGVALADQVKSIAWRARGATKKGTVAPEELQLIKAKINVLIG
An asterisk follows results filed as active; ? = inconclusive; · = not tested or not shown. In the library only some 3.6% were active in any assay of this set; here they are far more common. Rule as the data show it, unless noted: active = inhibition above about 30%; inconclusive = no clear call, values can overlap the other calls; inactive = below that.

SMILES | Anthrax LF inh2 | Bead autofluor | BoNT-F LC inh | BoNT-A LC inh2 | MazF activator
O=C(NCCCCNC(=O)c1ccc(Cl)s1)c1ccc(Cl)s1 | -0.1 | 3266 | 3.9 | 0.3 | 4.9
CC(C)OC(=O)N(C)C[C@H]1OCc2cnnn2CCCC(=O)N([C@H](C)CO)C[C@H]1C | -4.0 | 2899 | 4.1 | 0.0 | 6.8
CCCn1c(SCC(=O)c2cc(OC)ccc2OC)nc2c1c(=O)n(C)c(=O)n2C | -1.4 | 21330* | -2.4 | -1.7 | 9.5
COc1ccc(C(=O)NCc2ccc3c(c2)OCO3)cc1 | -1.8 | 4493 | -3.0 | -0.2 | -2.3
CC1C(=O)N(Cc2cn(CCC3OCCCO3)nn2)CCS(=O)(=O)N1Cc1ccc(-c2cccc(CO)c2)cc1 (stereo not given) | 1.5 | 3702 | 1.8 | -0.2 | 8.1
COc1cc(OC)cc(C(=O)N2CCC(N3CCCCCC3)CC2)c1 | -1.2 | 19182* | -6.9 | -3.5 | 2.7
CCN(CC)CCCN(Cc1cc2cc3c(cc2[nH]c1=O)OCO3)C(=S)NC | -13.9 | 3205 | 35.3* | -0.9 | 9.3
COc1cc(/C=N/N2CCN(Cc3ccc(Cl)cc3)CC2)cc(Br)c1O | -2.0 | 4715 | 36.4* | -3.8 | 1.6
COc1ccc(C(CNC(=O)CNC(=O)c2ccccc2Cl)N2CCCC2)cc1 (stereo not given) | -4.1 | 7350 | 8.9 | -3.5 | 2.0
COc1ccc2c(c1)c1ncn(CCN3CCCC3)c(=O)c1n2C | -0.8 | 21856* | -2.2 | -2.2 | 2.4
O=C(Nc1nc2ccc(S(=O)(=O)N3CCCCC3)cc2s1)c1cccnc1 | -6.8 | 21943* | 6.3 | 6.0 | 4.4
COc1ccc(Cn2ccnc2)cc1[N+](=O)[O-] | 0.0 | 2583 | -5.5 | -0.6 | 10.5
CC(C)=CC(=O)NCc1c(Cl)cccc1-n1cccc1 | -0.6 | 24294* | -4.2 | -2.1 | 5.9
O=C(O)C1C(c2ccccc2)C(C(=O)Oc2ccccc2)C1c1ccccc1 (stereo not given) | 0.1 | 24658* | -5.5 | -1.5 | 2.6
COc1ccc(C(=O)O)cc1S(=O)(=O)Nc1ccccc1Cc1ccccc1 | 2.2 | 6250 | -6.7 | 0.2 | 6.9
Cc1cccc(NC(=S)NNC(=S)NCc2ccccc2)c1 | -0.2 | 22617* | -1.0 | 1.4 | 2.7
COc1ccccc1NS(=O)(=O)c1cccc(C(=O)OCC(=O)NC2CC2)c1 | 5.5 | 5553 | -2.4 | 1.8 | 4.1
Cc1cccc(NC(=O)C2CCCN2C(=O)OCC(C)C)c1 (stereo not given) | -3.0 | 9794 | 6.3 | 0.8 | 6.4
COc1ccccc1CNC(=O)COC(=O)c1ccc(-n2cnnn2)cc1 | -5.7 | ? | -6.4 | -0.5 | -0.5
CC1=CC2(C)NC(=O)C(C)C12 (stereo not given) | -5.9 | 3810 | -5.3 | 0.3 | -3.3
O=[N+]([O-])c1cccc(/C([O-])=C(/C(=S)Nc2ccccc2)[n+]2ccccc2)c1 | 1.0 | 1888 | -25.0 | 19.5 | 10.1
COc1ccc(-c2ccnc3nc(N4CCN(c5ccccc5)CC4)nn23)cc1 | -11.1 | 22429* | -2.3 | ? | -2.0
O=C(Nc1ccc(-n2cccn2)cc1)C1CCCCN1Cc1cccc2c1OCO2 (stereo not given) | 0.0 | 4815 | -2.7 | -2.7 | -4.6
N#CC1=C(N)SC(N)=C(C#N)C1C1CC=CCC1 (stereo not given) | -14.4 | 6667 | -17.7 | -0.5 | 2.9
COc1cc(NC(=O)c2ccc(-c3ccc(F)c(F)c3)c3ccoc23)cc(OC)c1OC | 0.7 | 3328 | -3.0 | 0.6 | ·
SMILES | Anthrax LF inh2 | Bead autofluor | BoNT-F LC inh | BoNT-A LC inh2 | MazF activator
COc1ccc(-c2nn(-c3ccccc3)cc2/C=C2/SC(=S)N(Cc3ccco3)C2=O)c(C)c1 | 35.8* | 12304 | 37.4* | 29.5* | 0.1
CCN(CC)NC(=S)Nc1ccccc1 | -1.6 | 22619* | 1.5 | 1.1 | 0.9
COc1ccc(C(=O)NCCCNC(=O)c2ccc(C)nc2)cc1 | -0.3 | 6090 | -1.5 | -2.0 | 1.3
CCOC(=O)CSc1nnc(CNC(=O)c2cc(OCC)c(OCC)c(OCC)c2)n1C | 1.5 | 23875* | -1.2 | -0.1 | -5.8
COC(=O)COc1cccc(NC(=O)c2cccc(C)c2)c1 | -0.4 | 2153 | 1.2 | 0.0 | -1.6
Cc1sc(NC(=O)c2ccco2)c(CN2CCN(c3ccccc3)CC2)c1C | -4.9 | 20298* | -3.3 | -0.4 | -11.3
CCOC(=O)CSc1nc2sc3c(c2c(=O)n1C1CCCCC1)CCN(C)C3 | 48.6* | 4970 | 15.4 | 74.2* | 3.9
NC(=O)c1sc2nc(N3CCCCC3)c3c(c2c1N)CCCC3 | 3.5 | 16416* | -2.6 | 0.1 | -5.1
COc1ccc(OC)c(S(=O)(=O)NCc2cccnc2)c1 | -2.0 | 2290 | 0.0 | 0.2 | -1.5
CC(C)(C)c1ccc2cccc(F)c2n1 | -5.0 | 5910 | -1.1 | 0.6 | ·
Cc1cc(NC(=O)CSc2nc3ccsc3c(=O)n2NC(=O)c2ccccc2)no1 | 1.0 | 10892 | 2.7 | 0.1 | 0.7
Cc1cccc(NC(=S)NNC(=O)CCn2nc(C)c([N+](=O)[O-])c2C)c1 | -1.3 | 15439 | 2.5 | 2.1 | 0.9
COc1cc(Cl)c(C)cc1NC(=O)CCCN1C(=O)CCC1=O | -2.8 | 19155* | -1.5 | 0.7 | 1.8
CCc1ccc(C=NC23CN4CN(CN(C4)C2)C3)s1 | -1.1 | 16887* | -6.6 | ? | 5.3
Cc1ccc(S(=O)(=O)Nc2ncccn2)cc1 | 2.8 | 3283 | -25.1 | -4.3 | -1.6
Cc1noc(C)c1N=Nc1ccc(Br)cc1C(=O)O | 2.4 | 3187 | -0.6 | 0.1 | 9.5
CC(=O)C(C(c1ccccc1)N1CCCc2ccccc21)N1CCOCC1 (stereo not given) | -0.9 | 5480 | -1.9 | -1.2 | 3.6
CC12CCC(=O)N1C(C(=O)Nc1nc(-c3cc(F)ccc3F)cs1)CS2 (stereo not given) | 0.6 | 5049 | 9.6 | 1.8 | 2.7
c1ccc(CNc2ccc(CNc3ncn[nH]3)cc2)cc1 | -8.9 | 22732* | -5.8 | ? | 7.2
CC1(C)C2([N+](=O)[O-])CN3CC1([N+](=O)[O-])CN(C2)C3c1ccccc1 (stereo not given) | 0.9 | 22107* | 5.5 | 3.5 | -3.9
CCOC(=O)C1=C(c2ccccc2)NC(SCC(=O)Nc2cccc(C)c2)=C(C#N)C1c1ccco1 (stereo not given) | -5.9 | 15951 | -1.4 | ? | -1.9
CCc1ccc(OC(=O)c2cccnc2)cc1 | 36.6* | 3031 | -5.8 | -3.1 | 7.1
CCOC(=O)N1CCN(C(=O)Cn2nc(C)n3nc(-c4ccccc4)cc3c2=O)CC1 | -0.8 | 4031 | 2.5 | 1.0 | -1.9
CCCCOC(=O)CCn1[nH]c(=O)c2ccccc2c1=O | -2.3 | 22758* | 0.4 | -0.8 | 3.6
O=C(CSc1nnc(NC2CC2)s1)NN1C(=O)NC2(CCCCC2)C1=O | 1.5 | 8698 | -0.9 | 0.9 | 0.8
Cc1ccc(C)c(NC(=O)C2CCC(C)(C(=O)O)C2(C)C)c1 (stereo not given) | -0.6 | 24078* | -6.2 | -3.5 | 4.6
COc1cc(NC(=O)N[C@@H](CCSC)C(=O)O)cc(OC)c1 | -4.7 | 4524 | -2.7 | -1.0 | 4.6
CC1CC(C)CN(S(=O)(=O)c2ccc3oc(=O)ccc3c2)C1 (stereo not given) | 2.4 | 4168 | 8.9 | 5.0 | -2.1
